# Source: PubChem BioAssay
# Hits are enriched below; roughly 1.2% of the tested compounds scored in any of these assays.
# eLon inh: inhibitors of E. coli Lon protease, primary screen, biochemical, fluorescence polarization | purified E. coli Lon protease | inhibition, % at 7.94 µM | 360,000 compounds, 0.42% hits | AID 602123, 2011; in the data active = inhibition above about 13%, passing the limit was not always enough;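 note: 0% = enzyme with probe and DMSO and 100% = no enzyme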
# GLD-1 TGE inh: GLD-1/TGE RNA complex disruptors, primary screen, biochemical, fluorescence polarization; purified GLD-1 + fluorescein TGE RNA; inhibition, % at 5.96 µM; 320,000 compounds, 0.44% hits;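 active = percent inhibition above a per-plate cutoff, the plate mean of test compounds plus 3 SD, cut at about 30% in these data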;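 note: 0% = DMSO wells with GLD-1 and probe and 100% = wells lacking GLD-1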
# Target sequence (Q17339 whole entry, looked up): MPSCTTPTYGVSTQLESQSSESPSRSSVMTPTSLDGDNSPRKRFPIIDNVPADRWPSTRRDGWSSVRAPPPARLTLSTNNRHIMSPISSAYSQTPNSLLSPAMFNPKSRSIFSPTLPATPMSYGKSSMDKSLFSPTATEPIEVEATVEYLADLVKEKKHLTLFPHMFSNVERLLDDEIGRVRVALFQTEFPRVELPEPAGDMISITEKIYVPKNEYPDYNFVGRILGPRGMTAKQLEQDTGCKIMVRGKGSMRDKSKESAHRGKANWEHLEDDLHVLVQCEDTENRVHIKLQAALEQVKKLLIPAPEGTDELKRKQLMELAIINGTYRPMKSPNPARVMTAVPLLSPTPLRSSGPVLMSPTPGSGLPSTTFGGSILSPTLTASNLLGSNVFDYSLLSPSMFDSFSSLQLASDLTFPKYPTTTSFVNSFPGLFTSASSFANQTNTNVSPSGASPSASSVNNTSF
# Bcl-xL primary: inhibitors of human Bcl-xL, primary screen, biochemical, fluorescence polarization, HTS; Bcl-2-like protein 1 (Homo sapiens), Q07817; GST-Bcl-xL / FITC-Bim BH3 peptide fluorescence polarization; inhibition, % at 10.9 µM; 320,000 compounds, 0.7% hits; AID 2129, 2009;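 active = inhibition above the mean of all tested compounds plus 3 SD, cutoff set per campaign, cut at about 30% in these data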;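 note: 0% = DMSO wells and 100% = unlabeled Bim-BH3 peptide competitor; inhibitors lower millipolarization by displacing the labeled peptide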
# RTF Ca sens act: cardiac RTF calcium sensitivity activators, primary screen, biochemical, IANBD-TnC fluorescence, EC20 calcium; Troponin I, cardiac muscle (Homo sapiens) + Troponin T, cardiac muscle (Homo sapiens) + …; IANBD-labeled TnC RTF fluorescence at EC20 calcium; 0% EC20 calcium, 100% full calcium; 340,000 compounds, 0.24% hits; activation, % at 7.2 µM;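 active = activation above the mean over all tested compounds plus 3 SD, cut at about 30% in these data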;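 note: rise in fluorescence read as greater calcium sensitivity of cardiac thin filaments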
# RTF Ca sens inh: cardiac RTF calcium sensitivity inhibitors, primary screen, biochemical, IANBD-TnC fluorescence, EC70 calcium. Troponin I, cardiac muscle (Homo sapiens) + Troponin T, cardiac muscle (Homo sapiens) + …. inhibition, % at 7.15 µM. 340,000 compounds, 0.12% hits. IANBD-labeled cardiac RTF, Ca2+ fluorescence;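 active = inhibition above the mean inhibition of all tested compounds plus 3 SD, cut at about 17% in these data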;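 note: assay run at fixed EC70 calcium of 1.6 mM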
# GLD1 RNA confirm: GLD-1/TGE RNA binding inhibitors, retest, confirmation, biochemical, fluorescence polarization, triplicate. GLD-1/FL-TGE RNA fluorescence polarization. shares compounds with GLD-1 TGE inh. 550 compounds, 10% hits. inhibition, % at 5.96 µM;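 active = average inhibition across triplicates above the hit cutoff set in the primary screen, cut at about 32% in these data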;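 note: 0% = GLD-1 with RNA probe and DMSO and 100% = wells lacking GLD-1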
# RTF inh confirm: cardiac RTF calcium sensitivity inhibitors, confirmation, biochemical, fluorescence readout; shares compounds with RTF Ca sens inh; reconstituted cardiac thin filaments; inhibition, % at 7.15 µM; 360 compounds, 8% hits; AID 504635, 2011; in the data active = inhibition above about 18%
# eLon confirm: E. coli Lon protease inhibitor retest, confirmation, biochemical, fluorescence polarization; shares compounds with eLon inh; purified E. coli Lon; inhibition, % at 7.94 µM; 1,400 compounds, 31% hits; in the data active = inhibition above about 16%;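 note: 0% = enzyme with probe and DMSO and 100% = no enzyme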
# An asterisk follows results filed as active; nt = not tested or not shown; + = active, no number.
SMILES,eLon inh,GLD-1 TGE inh,Bcl-xL primary,RTF Ca sens act,RTF Ca sens inh,GLD1 RNA confirm,eLon confirm,others
O=C(N/N=C/c1cccc(F)c1)c1cc(-c2ccco2)nc2ccccc12,-8,4,16,-15,17*,nt,nt,RTF inh confirm=0
O=C(c1ccccc1C(=O)N1CCN(c2ccccc2)CC1)N1CCN(c2ccccc2)CC1,34*,38*,46*,32*,-15,11,17*,
CCOC(=O)CCC(=O)NCc1ccc2c(c1)cc(C)n2C,39*,31*,38*,16,-27,11,-4,
COc1cc(C(=O)ON=C2C=C(C)C(=O)C(C)=C2)cc(OC)c1OC,-10,5,-1,-1,-3,nt,nt,
CCC1c2ccc(C)n2CCN1C(=O)Nc1ccccc1C(=O)OC (stereo not given),23*,35*,41*,8,-14,-1,6,
CCOC(=O)c1[nH]cnc1N=Nc1c(O)ccc2ccccc12,44*,60*,103*,4,-3,32*,76*,
O=C1NC(=S)CN1c1ccccc1,33*,69*,70*,2,0,-3,16,
COc1ccc(CCC(=O)Nc2cc(Cl)ccc2OC)cc1,4,10,8,2,-16,nt,nt,
CCN(CC)c1ccc2cc(/C(N)=N/NC(=O)c3cccs3)c(=O)oc2c1,nt,-100,-43,nt,nt,nt,nt,
CNc1c(N)n(Cc2ccccc2)c(=O)[nH]c1=O,33*,42*,37*,7,-15,30,24*,
COc1ccc(Cl)cc1C(=O)NNC(=O)CNC(=O)c1ccco1,-2,3,nt,6,5,nt,nt,
CCc1ccc(S(=O)(=O)NCc2csc(-c3cccnc3)n2)s1,-4,-3,3,2,-4,nt,nt,
Cn1ccnc1SCC(=O)Nc1ccc2nc(SCC(=O)NC3CC3)sc2c1,nt,-2,6,nt,nt,nt,nt,
O=C(NCc1ccc(F)cc1)c1cc(C2CCCCN2C(=O)c2ccccc2)on1 (stereo not given),0,nt,nt,nt,nt,nt,nt,
C=CCNC(=O)/C(C#N)=C/c1ccccc1[N+](=O)[O-],23*,31*,45*,5,-16,45*,19*,
COc1ccc(/C=N/c2c(-c3ccco3)nc3ccccn23)cc1OC,32*,57*,39*,3,-2,57*,-3,
O=C(CN1C(=O)NC2(CCCCC2)C1=O)Oc1ccc2c(C(F)(F)F)cc(=O)oc2c1,54*,59*,33*,3,-1,49*,33*,
Cc1ccc(CSc2nnc(SCC(=O)N/N=C/C=C/c3ccco3)s2)cc1,-23,6,-2,1,3,nt,nt,
COc1cc2[nH]c(=O)n(C3CCCCC3)c(=O)c2cc1OC,7,8,-4,4,1,nt,nt,
COC(=O)C(CCSC)NC(=O)C(NC(=O)C1CCC(C)CC1)C(C)C (stereo not given),-13,0,6,1,-8,nt,nt,
CCc1c(C)nc2cc(-c3cc(OC)cc(OC)c3)nn2c1N1CCCC1,-4,1,-1,-1,-2,nt,nt,
O=C(Nc1cccc(C(=O)N2CCCC2)c1)C1CCCC1,4,nt,nt,2,-14,nt,nt,
CCOC(=O)C1(C)NC(c2cc(OC)c(OC)c(OC)c2)C2C(=O)N(CC)C(=O)C21 (stereo not given),-1,-1,5,-5,5,nt,nt,
Cn1c(=O)cc2c3c(c(N4CCCCC4)ccc31)C(=O)c1ccccc1-2,+,82*,147*,nt,nt,46*,73*,
Oc1cccc(/C=N/N2CCCCC2)c1O,10,-7,3,-7,1,nt,nt,
SMILES,eLon inh,GLD-1 TGE inh,Bcl-xL primary,RTF Ca sens act,RTF Ca sens inh,GLD1 RNA confirm,eLon confirm,others
Clc1ccc(/C=N/c2c(-c3ccco3)nc3ccccn23)cc1,26*,45*,39*,8,-10,44*,-4,
COc1ccc(NC(=O)c2c(Nc3ccccc3)sc(C(=O)c3ccc(F)cc3)c2N)cc1,0,9,1,-2,-1,nt,nt,
Cc1ccc(N2CCN(c3ccc(NCc4nc5ccccc5n4C)cc3)CC2)cc1,45*,63*,74*,0,-7,63*,5,
COc1ccc(NS(=O)(=O)c2ccc(Cl)s2)cn1,19*,50*,72*,12,-7,54*,35*,
O=C(c1ccccc1)[C@@H]1[C@@H]2C(=O)N(c3ccc(F)cc3)C(=O)[C@@H]2C2CCCN21 (stereo not given in full),23*,37*,64*,16,-23,0,29*,
Nc1ncc(-c2ccccc2)c(-c2ccc(O)cc2O)n1,22*,43*,50*,-1,-9,11,7,
CC(=O)N1CC=C2C(C#N)=C(N)C(C#N)(C#N)[C@H](c3ccoc3)[C@H]2C1,31*,31*,44*,8,-19,18,15,
C[C@@H](NC(=O)c1coc(=O)c(Br)c1)c1ccccc1,-4,10,6,2,-11,nt,nt,
CN1c2ccccc2N(C)C1(C)c1ccccc1,38*,48*,69*,5,-16,9,3,
O=C(O)c1ccc2c3c(cccc13)C(=O)N(c1ccccc1)C2=O,-8,11,26,3,-1,nt,nt,
CCC(Cc1ccccc1)NC(=O)Cn1ncc2ccsc2c1=O (stereo not given),6,-5,3,2,2,nt,nt,
CCOC(=O)C1=C(O)/C(=C/c2ccc(-c3ccccc3C(=O)O)o2)SC1=Nc1ccc(C)cc1,-98,nt,nt,1,-19,nt,nt,
S=C(Nc1ccc2nc(-c3ccccn3)c(-c3ccccn3)nc2c1)N1CCOCC1,20*,40*,60*,13,-13,6,7,
CCOc1ccc(S(=O)(=O)N2CCN(C(=O)CN3C(=O)NC4(CCCC4)C3=O)CC2)cc1,0,1,-14,-2,-18,nt,nt,
Cc1cc2cc(CNS(=O)(=O)c3ccccc3)ccc2n1C,31*,54*,36*,-2,-7,11,20*,
